Compounds with a hit are over-represented: about 3.8% of the library has one in this group of screens.
rRNA inh HTS: reduced GFP signal of wild-type E. coli, primary screen, bacterial rRNA inhibitor project, GFP/RFP fluorescence, OD600, single point | E. coli WT GFP vs humanized-ribosome RFP mutants, 24 h; active compounds read low; DMSO median 0, no signal -100 | GFP signal change (wild-type ribosome), % (test concentration not listed) | 350,000 compounds, 1.6% hits;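 active = significant combined selectivity score with lowered wild-type GFP, culture density cut under 30%, mutant RFP and density less affected; inactive = any of these conditions unmet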
ADAM10 inh: human ADAM10 inhibitors, primary screen, biochemical, QFRET, HTS; Disintegrin and metalloproteinase domain-containing protein 10 (Homo sapiens), O14672; recombinant ADAM10, EDANS/DABCYL FRET peptide cleavage, 3 h; inhibition, % at 7 µM; 370,000 compounds, 0.62% hits; AID 720582, 2013;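 active = inhibition above a per-campaign cutoff equal to the mean of compounds falling between control-based bounds plus 3 SD, cut at about 20% in these data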
proKLK7 act: proKLK7 zymogen activators, primary screen, biochemical, fluorescence intensity; AID 652039, 2013; purified proKLK7, EDANS-DABCYL substrate fluorescence; 100% is mature enzyme control, 0% vehicle; 370,000 compounds, 0.9% hits; activation, % at 7 µM; Kallikrein-7 (Homo sapiens), P49862;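 active = activation above the mean of all tested compounds plus 3 SD, computed per campaign excluding outliers beyond control limits, cut at about 13% in these data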
Target sequence (P49862 whole entry, looked up): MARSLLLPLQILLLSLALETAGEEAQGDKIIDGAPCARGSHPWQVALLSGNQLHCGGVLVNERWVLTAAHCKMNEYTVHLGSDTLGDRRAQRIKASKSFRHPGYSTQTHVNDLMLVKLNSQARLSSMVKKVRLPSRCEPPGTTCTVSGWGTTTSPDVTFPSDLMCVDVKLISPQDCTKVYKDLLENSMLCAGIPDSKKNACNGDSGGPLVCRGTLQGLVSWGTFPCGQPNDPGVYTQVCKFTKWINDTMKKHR
ADAM17 inh: ADAM17 inhibitors, primary screen, biochemical, QFRET; Disintegrin and metalloproteinase domain-containing protein 17 (Homo sapiens), P78536; 370,000 compounds, 0.83% hits; inhibition, % at 6.95 µM; AID 720648, 2013; recombinant ADAM17, EDANS/DABCYL FRET peptide cleavage;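 active = inhibition above the mean of compounds lying between control limits plus 3 SD, set per campaign, cut at about 8.5% in these data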
FGF22 binding: binders of human FGF22 protein, primary screen, FGF22 synaptogenesis inhibitor project, biophysical, thermal shift, single point; Fibroblast growth factor 22 (Homo sapiens), Q9HCT0; 340,000 compounds, 1.5% hits; activity (Tm shift, normalised), % at 9.99 µM; AID 651658, 2012; recombinant FGF22 thermal shift, SYPRO orange fluorescence; percent of sucrose octasulfate shift, DMSO zero;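 active = mean Tm shift, scaled 0 neutral to 100 positive control, at about 1.3% or above, every replicate too, limit read from the data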
Target sequence (Q9HCT0 whole entry, looked up): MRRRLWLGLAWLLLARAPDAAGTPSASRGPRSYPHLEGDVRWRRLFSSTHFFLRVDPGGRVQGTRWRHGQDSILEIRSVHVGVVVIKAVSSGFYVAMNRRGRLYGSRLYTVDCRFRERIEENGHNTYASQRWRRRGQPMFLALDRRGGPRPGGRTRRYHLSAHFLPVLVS
ADAM10 counter: ADAM10 inhibitors, counter-screen for ADAM17 exosite inhibitor project, biochemical, FRET, human ADAM10. recombinant ADAM10, EDANS/DABCYL FRET peptide cleavage, 3 h. inhibition, % at 6.95 µM. AID 743256, 2014. shares compounds with ADAM17 inh. 2,900 compounds, 47% hits;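 active = mean inhibition over the triplicate runs exceeds the activity threshold set in the earlier primary screen, cut at about 20% in these data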
ADAM17 confirm: ADAM17 inhibitors, hit retest, confirmation, biochemical, QFRET peptide cleavage | recombinant ADAM17, EDANS/DABCYL QFRET peptide cleavage | 2,900 compounds, 65% hits | shares compounds with ADAM17 inh | inhibition, % at 6.95 µM;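 active = mean inhibition across replicates above the hit cutoff set in the primary screen, cut at about 8.5% in these data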
Numbers stand for hits; 0 = inactive; - = not tested or not shown.

SMILES	rRNA inh HTS	ADAM10 inh	proKLK7 act	ADAM17 inh	FGF22 binding	ADAM10 counter	ADAM17 confirm
Cc1cc(N2CCCC2)ccc1/C=C1/C(=O)N(C)C(=S)N1C	0	0	0	0	0	-	-
CN1CCN(Cc2c(O)ccc3c(=O)c(Oc4ccccc4Cl)c(C(F)(F)F)oc23)CC1	0	0	0	0	0	-	-
Cc1cc(C(=O)Cn2nnc(-c3ccc(Cl)cc3)n2)c(C)n1CC1CCCO1 (centres undefined)	0	0	0	9.0	-	0	9.6
O=C(NCc1ccccc1)[C@@]1(Cc2ccccc2)COC(c2ccc(OCCCO)cc2)=N1	-	-	-	-	0	-	-
CCCSc1nsc(NC(=O)CCC)n1	0	0	0	9.2	0	0	0
CCCCN1c2ccccc2N(CCCO)c2cc(C)nnc21	-	0	0	9.8	-	0	0
COc1ccccc1CNC(=O)CSc1ccc(-c2ccccn2)nn1	0	0	0	0	0	-	-
CC(=O)Nc1ccc(S(=O)(=O)NCCSCc2cccc(Cl)c2)cc1	0	0	0	8.9	0	0	0
C/C(=N\N=C1\NC(=O)CS1)c1cccs1	0	0	0	10.6	0	0	0
O=c1[nH]c(=S)n(-c2ccc(Br)cc2)c2ncccc12	0	0	0	11.0	0	0	10.9
COP(=O)(OC)c1nc(-c2ccccc2)oc1NCc1ccccc1	-	0	0	0	-	-	-
Cc1cc(/C=C2\NC(=S)N(C)C2=O)ccc1N1CCCC1	-	0	0	8.9	0	0	0
CCOC(=O)c1c(C)[nH]c(C)c1C(=O)COC(=O)/C=C/c1ccc(OC(F)F)cc1	0	0	0	9.3	0	21	10
C[C@H](NC(=O)c1nc[nH]c1C(=O)N[C@@H](Cc1ccccc1)C(=O)OCc1ccccc1)c1ccccc1	0	0	0	0	0	-	-
Cc1ccnc(NC(=O)CN2C(=O)NC(C)(c3ccc4ccccc4c3)C2=O)c1 (centres undefined)	0	0	0	0	0	-	-
OC(c1ccc(-c2ccccc2)cc1)c1ncc(-c2ccc(C(F)(F)F)cc2)[nH]1 (centres undefined)	0	0	0	9.1	0	22.9	12.6
CC(=O)N(C)C[C@@H]1Oc2c(NS(C)(=O)=O)cccc2C(=O)N(C)C[C@H]1C	0	-	-	-	-	-	-
CC[C@]12c3[nH]c4ccccc4c3CCN1C(=O)C(CC(=O)NCCN1CCOCC1)C[C@@H]2C(=O)N1CCN(C(=O)c2ccco2)CC1 (some centres undefined)	0	0	0	0	0	-	-
CCc1c(C)nc2ncnn2c1Nc1ccc(C)cc1	0	0	0	0	0	-	-
COc1ccc(N=C2SC(CC(=O)Nc3ccc(F)cc3)C(=O)N2Cc2ccco2)cc1 (centres undefined)	-	0	0	12	-	0	13
CC(=O)N1c2ccc(S(=O)(=O)N3CCC(C(=O)Nc4cccc(C(F)(F)F)c4)CC3)cc2CC1C (centres undefined)	0	0	0	10.0	0	0	9.4
CNC[C@@H]1Oc2c(NC(=O)NC(C)C)cccc2C(=O)N(C)C[C@H]1C	0	-	-	-	-	-	-
CCOC(=O)[C@]12CCCCC/C=C\1N(CCc1ccc(Cl)cc1)C(=O)[C@H]2CC(=O)NCc1ccccc1	-	0	0	11	-	25	12

Screening data deposited in PubChem by several laboratories.
